In the supplement of paper PMC4723716:

Tested on: Plasmodium falciparum NF54 gametocytes
Assay: viability index relative to DMSO control (fraction); higher = less gametocyte killing
Conditions: 12.5 µM, incubation time: 72 h
In short: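 Each stage (I–V) of P. falciparum NF54 gametocytes was incubated with compound at 12.5 µM in 384-well plates, in 40 µl of serum-containing medium at 0.50% gametocytemia and 1.25% hematocrit, for 72 hr at 37°C under low oxygen. After 5 µl of 5 µM MitoTracker Red CMXRos was added for 20 min, 5 µl from each well was moved into 40 µl of 500 nM dye in serum-free medium and imaged across three fields after 30 min. The viability index is the gametocyte particle count divided by the plate mean of the solvent-only wells.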

[1] = gametocyte stage: Stage I viability index
[2] = gametocyte stage: Stage II viability index
[3] = gametocyte stage: Stage III viability index
[4] = gametocyte stage: Stage IV viability index
[5] = gametocyte stage: Stage V viability index

Row | SMILES | viability index [1] | viability index [2] | viability index [3] | viability index [4] | viability index [5]
1 | CCOc1cc(Br)c(C(C)NC(=O)c2cccc(OC)c2)cc1OCC (stereo not given) | 0.465 | 0.412 | 0.58 | 0.748 | 0.648
2 | CCOc1ccc(CCNC(=O)c2cccs2)cc1OCC | 1.14 | 0.896 | 1.1 | 0.884 | 0.593
3 | CCCc1c(C)nc2ccccc2c1O | 0.634 | 0.705 | 0.844 | 0.72 | 1.02
4 | FC(F)(F)c1ccc(Nc2nnnc3ccccc23)cc1 | 0.604 | 0.736 | 0.921 | 0.72 | 0.868
5 | CN1CCN(c2c3c(c(C#N)c4nc5ccccc5n24)CCC3)CC1 | 1.02 | 0.865 | 1.03 | 1.05 | 0.846
6 | CCOc1ccc(C=Cc2nc(=O)c3ccccc3o2)cc1 | 0.549 | 0.836 | 0.85 | 0.805 | 0.67
7 | O=C(Nc1ccccc1O)c1ccc(Oc2cccc(C(=O)Nc3ccccc3O)c2)cc1 | 0.00331 | 0.161 | 0.434 | 0.456 | 0.462
8 | COc1ccc(C2N(C)c3ccccc3N2C)cc1 | 0.939 | 0.93 | 1.01 | 0.964 | 1.07
9 | Cc1ccc(C2CC(C(F)(F)F)n3nc(C(=O)N4CCN(C(c5ccccc5)c5ccccc5)CC4)cc3N2)cc1 (stereo not given) | 0.576 | 0.645 | 0.944 | 0.804 | 0.922
10 | CC1CCCCN1CCCNC(=O)c1ccc2c(c1)sc1nc(-c3ccc(F)cc3)cn12 (stereo not given) | 0.113 | 0.443 | 1.05 | 1.2 | 1
11 | CC(C)=CCN1CCC(C(=O)Nc2ccc(-c3nc4ccccc4[nH]3)cc2)CC1 | 0.0674 | 0.525 | 0.921 | 0.912 | 0.967
12 | C[n+]1c2ccccc2nc2ccc(NCCO)cc21 | 0.0398 | 0.302 | 0.595 | 0.824 | 1.03
13 | Cc1[nH]c(-c2ccc(F)cc2)cc1C(=O)NC1CCN(Cc2ccccc2)CC1 | 0.131 | 0.502 | 0.744 | 0.881 | 1.09
14 | COc1ccc(-c2cn3c(C(=O)Nc4ccccc4Cl)c(-c4ccccc4)c4c3n2CCCC4)cc1 | 0.673 | 0.531 | 0.719 | 0.794 | 0.779
15 | Cc1cc(C)c2nc(N3CCC(C(=O)NCCCN4CCC(N5CCCCC5)CC4)CC3)sc2c1 | 0.0166 | 0.204 | 0.455 | 0.477 | 0.352
16 | COc1cc(SC)ccc1C(=O)N1CCCC(C)C1 (stereo not given) | 0.982 | 0.96 | 1.17 | 1.16 | 1.18
17 | c1ccc(Cn2c(N=Nc3c(Nc4ccccc4)ccc4ccccc34)nc3ccccc32)cc1 | 0.00884 | 0.0106 | 0.058 | 0.149 | 0.209
18 | Cc1c(C)n(CC(O)CNC2CCCCC2C)c2ccccc12 (stereo not given) | 0.0939 | 0.217 | 0.644 | 0.766 | 0.923
19 | CCc1c(C)c(=N)c2ccccc2n1C | 0.725 | 1.01 | 1.24 | 0.988 | 0.791
20 | Clc1ccc2c(N3CCCC3)ccnc2c1 | 0.241 | 0.491 | 0.915 | 0.93 | 1.14
21 | COc1ccc(CN2CCCC(C(=O)c3ccc(C(F)(F)F)cc3)C2)c(O)c1 (stereo not given) | 0.049 | 0.0866 | 0.365 | 0.554 | 0.779
22 | CCCc1c(CC)c(=N)c2ccccc2n1C | 0.815 | 0.952 | 1.09 | 0.951 | 1.1
23 | CSC1=NC(=Nc2c(C)cccc2C)C2(CCC(C(C)(C)C)CC2)N1c1ccc(Cl)cc1 (stereo not given) | 0.646 | 0.816 | 0.928 | 0.994 | 0.835
24 | O=C(Nc1ccc(F)c(Cl)c1)Nc1ccc(Cl)c(Cl)c1 | 0.0409 | 0.0309 | 0.0835 | 0.17 | 0.165
25 | CCOC(=O)C1=C(c2ccccc2)N=c2sc(=Cc3cc(C)n(-c4ccc(F)cc4)c3C)c(=O)n2C1c1cccc(OC)c1OC (stereo not given) | 0.806 | 0.787 | 0.996 | 0.839 | 0.703
26 | CCC(c1ccccc1)c1nn2c(-c3cccs3)nnc2s1 (stereo not given) | 1.04 | 0.992 | 1.07 | 0.875 | 0.725
27 | Cc1ccc(C)c(-c2csc(Nc3ccc(C)c(C)c3)n2)c1 | 0.856 | 0.815 | 0.82 | 0.639 | 0.558
28 | Cc1ccc(CSCc2ccc(C(=O)NC3CC3)o2)cc1 | 0.678 | 0.965 | 1.07 | 0.924 | 0.978
29 | Oc1ccc(Cl)cc1CNc1nc2ccccc2[nH]1 | 0.0751 | 0.545 | 0.822 | 0.891 | 0.736
30 | Oc1ccc2ccccc2c1CNc1nc2ccccc2[nH]1 | 0.0376 | 0.182 | 0.512 | 0.462 | 0.273
